Where “and” joins values, the source holds several entries; their conditions need not be identical. Equal values may be shown once. Records with an inconclusive call do not appear. Where a call stands in place of a potency, no number is given. Values without a mark were called inactive. Calls of active or inactive are those of the source. Calls follow the shape of the dose curve; as a rule, active = well fitted inhibition curve with a large enough effect; inconclusive = small, poorly fitted or top-dose-only effect; inactive = flat fitted curve, though single readings scatter. Non-standard residues stand in square brackets, D forms with d. Residues, ends and D or L forms follow the SMILES beside them.

In this assay the test system is Zika virus NS2B-NS3 protease. Description: Primary screen GU AMC qHTS for Zika virus inhibitors (AID 1347154). Also: nearly all actives have a fitted effect of over 70% in size. To be noted: Zika NS2B-NS3 unlinked protease, AMC fluorogenic substrate; series mostly up to 54.1 µM. The source says: Avindra Nath, Ph.D., National Institute of Neurological Disorders and Stroke (NINDS), Bethesda, MD
Radhakrishnan Padmanabhan, Ph.D., Georgetown University (GU), Washington D.C.
Zika Virus causes congenital defects, including microcephaly and is associated with Guillain-Barre syndrome, eningoencephalitis and myelitis in infected adult. […] Using a target-based approach, we hope to establish a screening paradigm to uncover novel, cell-active NS2B-NS3 protease (Zika Virus) specific inhibitors from NCATS' collection of small molecules using qHTS.
Early Translation Branch (ETB)
National Center for Advancing Translational Sciences (NCATS), Rockville, MD
National Institute of Health (NIH), Bethesda, Maryland
Padmanabhan lab provided the NS2B hydrophilic domain and NS3 protease domain in a noncovalent complex used for the unlinked assay. Control compound aprotinin is obtained from Thermo Scientific (#78432; Waltham, Massachusetts). NS2B-NS3 AMC substrate (Bz-Nle-Lys-Arg-Arg-AMC; Nle-KRR-AMC) purchased from Bachem (#I-1995; Torrance, CA). Ac-VKTGKR-AMC purchased from Genscript or Bachem, Ac-FAAGKR-AMC purchased from Genscript, Ac-GLVKRR-AMC purchased from Genscript, Ac-LKKR-AMC purchased from Genscript.
GU AMC unlinked NS2B-NS3 protease qHTS protocol
Briefly, 3 microL of Zika virus unlinked NS2B-NS3 protease (25 nM for linked final concentration), in assay buffer (10 mM Tris-HCl pH 8.0 with 0.01% Tween 20) was dispensed into a 1,536-well solid-bottom black plate (Greiner Bio One, Monroe, NC). […] Plates were then read immediately on a ViewLux High-throughput CCD imager (PerkinElmer, Waltham, MA) equipped with standard UV fluorescence optics (340(30) nm excitation, 450(20) nm emission) then incubated (room temperature, protected from light) for 15 minutes (~20% conversion). The change in fluorescence intensity over the 15-minute reaction period was normalized against no-inhibitor and no-enzyme controls and the resulting percent inhibition data were fitted to a 4-parameter Hill equation. Aprotinin was used as the intraplate control.
`N=C(N)S/C=C\C(=O)O`: the Potency result is “inactive”.

For the molecule `Cc1cc(C)c(S(=O)(=O)Nc2cccc(C(F)(F)F)c2)c(C)c1`, the Potency result is “inactive”.

In the case of `CCCCCCCCCCCCCCCCOC[C@H](COP(=O)([O-])OCC[N+](C)(C)C)OC(=O)NC`, the activity change, negative = inhibition was 0.721% [at 6.83 µM].

In the case of `O=C(O)COc1cccc(-c2ocnc2-c2nc(-c3ccccc3)c(-c3ccccc3)o2)c1`, the Potency entry is “inactive”.

Turning to `c1ncc(CC2CCNCC2)[nH]1`, the Potency entry is “inactive”.

For the molecule `O=C(O)Cc1cc2ccccc2nc1C(=O)O`, the Potency result was “inactive”.

`N[C@H](C(=O)O)C1[C@H](C(=O)O)[C@H]1C(=O)O` (stereo not given in full): the Potency entry is “inactive”.

As to `COc1cc(N)c(Cl)cc1C(=O)OCCCN1CCCCC1`, the Potency entry is “inactive”.

On to `CCCCC/C=C\C/C=C\CCCCCCCC(=O)O[C@@H](CO)COC(=O)CCCCCCCCCCCCCCCCC`, for which the activity change, negative = inhibition was 7.9% [at 6.83 µM].

Take `CCCCC[C@H](O)/C=C/[C@@H]1[C@H]2C/C(=C/CCCC(=O)O)C[C@H]2C[C@H]1O`: the Potency entry was “inactive”.

As to `CCCCCCCCCCCCC/C=C/[C@@H](O)[C@H](CO)N(C)C`, the activity change, negative = inhibition was 11% [at 6.83 µM] and 6.76% [at 6.83 µM].

On to `C=C[C@@]1(C)CC(=O)[C@@]2(O)[C@@]3(C)[C@@H](O)CCC(C)(C)[C@@H]3[C@H](O)[C@H](OC(C)=O)[C@@]2(C)O1`, for which the Potency entry was “inactive”.

In the case of `CC1CCC(C(C)C)C(P(=O)(c2ccccc2)c2ccccc2)C1` (stereo not given), the Potency entry is “inactive”.

For `Nc1nc2c(ncn2[C@@H]2O[C@H](COP(=O)(O)OP(=O)(O)O)[C@@H](O)[C@H]2O)c(=O)[nH]1`, the Potency result is “inactive”.

As to `Cc1ccc(NC2=CC(=O)c3sc(C)nc3C2=O)cc1`, the Potency entry is “inactive”.

`CC(C)(C)NC[C@H](O)c1ccc(O)c(CO)c1`: the Potency result was “inactive”.

On to `O=C(c1ccc(F)cc1)C1CCN(CCCCc2ccccc2)CC1`, for which the Potency result is “inactive”.

Take `COc1ccc2c(c1)c(CC(=O)N1CCOCC1)c(C)n2C(=O)c1ccc(Cl)cc1`: the Potency result was “inactive”.

As to `COc1ccc2cccc(N3CCN(CCNC(=O)c4ccc(F)cc4)CC3)c2c1`, the Potency result was “inactive”.

`Oc1ccc(Nc2nc(-c3ccc(Cl)cc3)cs2)cc1`: the Potency entry was “inactive”.

`CCC(=O)NC1Cc2ccccc2C(c2ccccc2)C1` (stereo not given): the Potency result is “inactive”.

Take `CC(C)=CCC/C(C)=C/CC/C(C)=C/CC[C@]1(C)CCc2c(C)c(O)c(C)c(C)c2O1`: the activity change, negative = inhibition is 0.636% [at 6.83 µM].

Consider `Clc1ccc(-c2nc3sccn3c2/C=N/OCc2ccc(Cl)c(Cl)c2)cc1`, for which the Potency entry was “inactive”.

On to `Nn1cc(Br)c(=O)[nH]c1=O`, for which the Potency result is “inactive”.

As for `O=C(Nc1ccccc1)C12CC1/C(=N\O)c1ccccc1O2` (stereo not given), the Potency result was “inactive”.

As for `Cc1[nH]c(/C=C2/C(=O)Nc3ccc(S(=O)(=O)Cc4c(Cl)cccc4Cl)cc32)c(C)c1C(=O)N1CCCC1CN1CCCC1` (stereo not given), the Potency result is “inactive”.

With `CCCCCCCCCCCCCCC[C@@H](O)[C@H](CO)NC(C)=O`, the activity change, negative = inhibition is 7.2% [at 6.83 µM].

In the case of `c1cc2c3c(c1)c1c(n3CCNC2)CCCC1`, the Potency result was “inactive”.

For the molecule `CSCC[C@H](C=O)NC(=O)[C@H](CC(C)C)NC(=O)[C@H](CC(C)C)NC(C)=O` (Ac-Leu-Leu-[dM]-aldehyde), the Potency entry is “inactive”.

For the molecule `CC(=O)[C@H](CC(C)C)NC(=O)[C@@H](CC(C)C)NC(=O)[C@H](CC(C)C)NC(=O)OCc1ccccc1`, the Potency result was “inactive”.

With `C[C@]12CC[C@@H](O)C[C@@H]1CC[C@@H]1[C@@H]2CC[C@]2(C)C=CC[C@@H]12`, the Potency result is “inactive”.

As for `CC(C)=CCN1CCC2(CCc3ccccc32)CC1`, the Potency result is “inactive”.

As for `CN1[C@@H]2CC(OC(=O)[C@H](CO)c3ccccc3)C[C@@H]1[C@H]1O[C@H]12` (stereo not given in full), the Potency result was “inactive”.

`NC(CC(=O)Nc1ccc(Oc2cc(F)c(F)cc2Br)cc1)C(=O)O` (stereo not given): the Potency result was “inactive”.

For `Nc1ncnc2c1ncn2C1O[C@H](COP(=O)(O)O)[C@@H](O)[C@H]1O` (stereo not given in full), the Potency entry is “inactive”.

Consider `C[C@]12CC3CC(N)(C1)C[C@@](C)(C3)C2`, for which the Potency result is “inactive”.

For `COc1ccc2c3c1O[C@H]1C[C@H](O)C=C[C@@]31CCN(C)C2`, the Potency result was “inactive”.

As for `Nc1ncnc2c1cnn2-c1ccccc1`, the Potency result is “inactive”.

For `CSCC[C@H](NC(=O)[C@H](Cc1ccccc1)NC[C@@H](NC[C@@H](N)CS)C(C)C)C(=O)O`, the Potency result is “inactive”.

On to `CC1=C(C(=O)OC(C)C)[C@@H](c2cccc3nonc23)C([N+](=O)[O-])=C(C)N1`, for which the Potency result is “inactive”.

The record behind these values is PubChem BioAssay (NCATS).
